The record followed here is ChEMBL document CHEMBL1157539, “Thousands of chemical starting points for antimalarial lead identification” (Nature, 2010).

The structures appear in SMILES notation. Several values for one entry are separate records, joined by “and”; a condition that tells them apart may be missing. Equal values may be shown once.

What all share (format): functional
Assay [1] deals with Plasmodium falciparum. The assay is described as follows: GSK_TCMDC: Inhibition of Plasmodium falciparum 3D7 in whole red blood cells, using parasite LDH activity as an index of growth. Test compounds present at 2uM.
Assay [2] deals with Plasmodium falciparum. The assay is described as follows: GSK_TCMDC: Inhibition of Plasmodium falciparum Dd2 in whole red blood cells, using parasite LDH activity as an index of growth. Test compounds present at 2uM.
Another assay deals with HepG2. As to the kind of experiment: GSK_TCMDC: Percent inhibition of human HepG2 cell line. Test compounds present at 10uM.

As usually defined, the Inhibition is the drop in the measured response relative to a control, in per cent. Low readings indicate little suppression, high ones strong suppression. In the case of `C#CCN(Cc1ccc2[nH]c(N)nc(=O)c2c1)c1ccc(C(=O)N[C@@H](CCC(=O)O)C(=O)O)cc1`, the Inhibition was 95% in the assay with Plasmodium falciparum [1], 96% with Plasmodium falciparum [2] and 45% in the assay with HepG2.

As for `CC(=Nc1ccc(Cl)c(Cl)c1)N(C)C.Cl`, the Inhibition was determined as 98% in the assay on Plasmodium falciparum [1], 0% in the assay with Plasmodium falciparum [2] and 0% with HepG2.

With `O=C(NC1CC1)c1cnc(N2CCC(Oc3ccc(Cl)cc3)CC2)c(Cl)c1`, the Inhibition with Plasmodium falciparum [1] was found to be 86%; in the assay on Plasmodium falciparum [2], 75%; with HepG2, 12%.

As to `CCc1ccc(CN(CCCOc2cccc(CC(=O)NCc3c[nH]cn3)c2)Cc2ccc(-n3ccnc3)cc2)cc1`, the Inhibition with Plasmodium falciparum [1] amounted to 99%; with Plasmodium falciparum [2] it was 28%; in the assay with HepG2 it was 1%.

Regarding `O=C(c1ccc([N+](=O)[O-])o1)N1CCC(c2cn(Cc3cccc(F)c3)c3ccccc23)CC1`, the Inhibition turned out to be 97% in the assay with Plasmodium falciparum [1], 95% in the assay on Plasmodium falciparum [2] and 1% in the assay with HepG2.

Regarding `O=C(/C=C/c1ccc(Cl)c(Cl)c1)NCCCCCN1CCC(c2c[nH]c3ccccc23)C(O)C1` (stereo not drawn), the Inhibition in the assay on Plasmodium falciparum [1] is 96% and 99%; in the assay with Plasmodium falciparum [2], 9% and 0%; in the assay on HepG2 it was 34% and 12%.

For the molecule `Cc1cc(Nc2ccncc2)n2nc(C)c(-c3ccc(Cl)cc3)c2n1`, the Inhibition amounted to 100% with Plasmodium falciparum [1], 99% in the assay with Plasmodium falciparum [2] and 0% in the assay with HepG2.

Consider `COc1cc(-c2nc(-c3ccncc3)c(-c3ccc4c(c3)CCC4=NO)[nH]2)ccc1OCCN1CCN(C)CC1.Cl`, for which the Inhibition in the assay on Plasmodium falciparum [1] stood at 99%; in the assay on Plasmodium falciparum [2], 77%; in the assay with HepG2 it was 53%.

Take `O=c1c2ccccc2[nH]c2nc3ccccc3c(Nc3ccccc3)c12`: the results for the Inhibition in the assay on Plasmodium falciparum [1], in the assay on Plasmodium falciparum [2] and in the assay on HepG2 were 98%, 97% and 8%, respectively.

Take `Cc1[nH]c(C)c(-c2ccc(-c3ccc(Cl)cc3)nc2)c(=O)c1Br`: the Inhibition is listed as 97% in the assay with Plasmodium falciparum [1], 96% in the assay on Plasmodium falciparum [2] and 21% with HepG2.

On to `COc1ccc(CNCCc2cccs2)cc1-c1ccc(OC)c(S(=O)(=O)NCCN2CCCC2)c1.O=C(O)C(F)(F)F`, for which the Inhibition turned out to be 96% in the assay with Plasmodium falciparum [1], 19% with Plasmodium falciparum [2] and 16% with HepG2.

For `COc1cccc(-c2cc3nc4c(c(NCCCn5ccnc5)n3n2)CCCC4)c1`, the Inhibition with Plasmodium falciparum [1] is 100%; with Plasmodium falciparum [2], 66%; in the assay on HepG2, 10%.

`O=C(Nc1cccc(CN2CCN(Cc3cccc(O)c3)CC2)c1)c1cc2ccccc2s1.O=C(O)C(F)(F)F`: the Inhibition came out at 86% in the assay on Plasmodium falciparum [1], 54% in the assay on Plasmodium falciparum [2] and 13% in the assay with HepG2.

For the molecule `CCc1sc(-c2cc(Cl)ccc2OC)nc1C(=O)NCCN1CCCCC1.O=C(O)C(F)(F)F`, the Inhibition turned out to be 100% in the assay on Plasmodium falciparum [1], 28% with Plasmodium falciparum [2] and 3% in the assay on HepG2.

For the molecule `Cc1ccc(N2C(=O)C3C(C2=O)C2(c4ccccc4)C(=O)C3(c3ccccc3)C(c3ccccc3)=C2c2ccccc2)c(C)c1` (stereo not drawn), the Inhibition in the assay on Plasmodium falciparum [1] came to 96%; in the assay on Plasmodium falciparum [2], 96%; with HepG2, 3%.

Turning to `CC(=O)Nc1nc(C(=O)Nc2ccc(-c3cccc(-c4nc5ccccc5[nH]4)c3)cc2)cs1`, the values for the Inhibition with Plasmodium falciparum [1], in the assay on Plasmodium falciparum [2] and in the assay with HepG2 were 99%, 83% and 68%, respectively.

On to `O=C(Nc1ccc([N+](=O)[O-])cc1)Nc1cc(C(F)(F)F)ccc1F`, for which the figures for the Inhibition in the assay with Plasmodium falciparum [1], with Plasmodium falciparum [2] and in the assay on HepG2 were 89%, 46% and 8%, respectively.

Consider `O=C(Nc1ccc2oc(-c3ccc(Br)cc3)nc2c1)c1ccc([N+](=O)[O-])o1`, for which the Inhibition in the assay with Plasmodium falciparum [1] was determined as 92%; in the assay on Plasmodium falciparum [2], 21%; with HepG2, 9%.

Regarding `CC(C)COc1ccc(Cl)cc1Cc1ccc(-c2nc3ccc(F)c(F)c3[nH]2)o1`, the Inhibition amounted to 94% with Plasmodium falciparum [1], 85% in the assay with Plasmodium falciparum [2] and 26% in the assay on HepG2.

`c1ccc2[nH]c(-c3ccc(-c4ccc(CN5CCCCC5)cc4)s3)nc2c1`: the values for the Inhibition with Plasmodium falciparum [1], in the assay on Plasmodium falciparum [2] and in the assay on HepG2 were 100%, 69% and 41%, respectively.

For `Fc1ccc2[nH]c(-c3cccc(-c4ccc(CNCCN5CCNCC5)cc4)c3)nc2c1.O=C(O)C(F)(F)F`, the Inhibition turned out to be 90% in the assay on Plasmodium falciparum [1], 0% with Plasmodium falciparum [2] and 9% in the assay with HepG2.

As to `O=C1C(c2ccccc2)=C(Nc2cccc(OC(F)(F)C(F)F)c2)c2ccccc21`, the Inhibition with Plasmodium falciparum [1] was 96%; in the assay on Plasmodium falciparum [2], 96%; with HepG2, 0%.

On to `Cc1ccc(C)c(Cn2ccc3nc(N)nc(N)c32)c1`, for which the Inhibition with Plasmodium falciparum [1] is listed as 97%; in the assay on Plasmodium falciparum [2] it was 3%; in the assay with HepG2, 65%.

Turning to `Cc1ccc2[nH]c(-c3ccccc3)cc(=NN=Cc3cccnc3)c2c1`, the Inhibition in the assay with Plasmodium falciparum [1] was 99%; with Plasmodium falciparum [2] it was 39%; in the assay on HepG2, 12%.

For `CN(C)CCOc1cc(NC(=O)Nc2ccc(-c3ccccc3)cc2)ccc1I`, the Inhibition was 100% in the assay on Plasmodium falciparum [1], 45% with Plasmodium falciparum [2] and 9% with HepG2.

For the molecule `Cc1ccccc1C1CCN(C2CCC(NC(=O)C3=Cc4ccccc4OC3)CC2)CC1` (stereo not drawn), the Inhibition is given as 91% in the assay on Plasmodium falciparum [1], 15% in the assay on Plasmodium falciparum [2] and 26% in the assay with HepG2.

As for `CCCCn1c(N)c(N(Cc2ccco2)C(=O)C=Cc2cc(OC)c3c(c2)OCCO3)c(O)nc1=O`, the Inhibition stood at 85% with Plasmodium falciparum [1], 94% with Plasmodium falciparum [2] and 4% in the assay on HepG2.

In the case of `CN1CCCC(CN2CCN(Cc3cccc(-c4ccc(-c5nc6ccccc6[nH]5)cc4)c3)CC2)C1.O=C(O)C(F)(F)F` (stereo not drawn), the Inhibition in the assay on Plasmodium falciparum [1] is reported as 100%; in the assay on Plasmodium falciparum [2], 100%; with HepG2, 73%.

Consider `Cc1[nH]c(C)c(-c2ccc(CCc3ccc(F)cc3F)cc2)c(=O)c1Br`, for which the Inhibition in the assay with Plasmodium falciparum [1] is listed as 97%; in the assay on Plasmodium falciparum [2] it was 98%; in the assay on HepG2, 0%.

Take `O=C(Nc1cccc(C(F)(F)F)c1)c1ccc(S(=O)(=O)NC2CCN(CC3CCCCC3)CC2)cc1.O=C(O)C(F)(F)F`: the figures for the Inhibition with Plasmodium falciparum [1], with Plasmodium falciparum [2] and in the assay on HepG2 were 83%, 0% and 25%, respectively.

Regarding `Clc1ccc(Nc2nc(NCc3ccccc3)nc(N/N=C/c3ccccn3)n2)cc1`, the values for the Inhibition with Plasmodium falciparum [1], with Plasmodium falciparum [2] and with HepG2 were 99%, 91% and 41%, respectively.
